A selection: hits, their analogues and other compounds. The true share with any hit is near 27%.
CYP2C9 inh – blocks human cytochrome P450 2C9; P11712; CYP2C9 Supersomes, luciferin-H conversion, luminescence; inhibition, % at 5 µM; 96,000 compounds, 20% hits;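 active = blocking of liver enzyme CYP2C9 beyond about 50% at 5 µM, limit read from the data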
Target sequence (P11712 whole entry, looked up): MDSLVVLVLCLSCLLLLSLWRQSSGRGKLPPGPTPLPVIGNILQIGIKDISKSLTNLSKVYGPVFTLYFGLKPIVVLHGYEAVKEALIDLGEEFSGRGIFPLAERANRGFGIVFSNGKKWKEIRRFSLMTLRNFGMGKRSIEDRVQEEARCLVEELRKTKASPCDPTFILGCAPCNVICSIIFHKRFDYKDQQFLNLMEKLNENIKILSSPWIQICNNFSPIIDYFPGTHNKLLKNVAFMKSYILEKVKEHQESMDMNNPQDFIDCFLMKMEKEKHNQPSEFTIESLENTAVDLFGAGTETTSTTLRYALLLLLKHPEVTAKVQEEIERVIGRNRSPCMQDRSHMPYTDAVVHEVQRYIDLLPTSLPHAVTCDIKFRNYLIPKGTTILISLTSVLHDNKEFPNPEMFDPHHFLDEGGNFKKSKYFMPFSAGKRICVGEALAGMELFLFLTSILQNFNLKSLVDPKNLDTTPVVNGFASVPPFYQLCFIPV
CYP2C9 activ – activators of human CYP2C9. 96,000 compounds, 1.4% hits. activation factor at 5 µM. recombinant CYP2C9, luciferin-H conversion, luminescence; active compounds read high; factor 1 = untreated enzyme, 0 = blocked;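 active = activation factor of 2 or more for CYP2C9 at a 5 µM dose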;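 also: 0 = sulfaphenazole-blocked wells and 1 = vehicle-only wells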
CYP2C19 activ – activators of human cytochrome P450 2C19; 96,000 tested, under 10 active; AID 1025; recombinant CYP2C19, luciferin-H EGE luminescence; active compounds read high; 0 = fully inhibited enzyme, 1 = untreated enzyme; activation factor at 5 µM; P33261;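 active = activation factor of at least 2 at 5 µM in the primary screen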;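 also: 0 = wells with 2.5 mM tranylcypromine and 1 = vehicle-only wells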
CYP2C19 inhib – human CYP2C19 inhibition; CYP2C19 Supersomes, luciferin-H EGE luminescence, 30 min; 96,000 compounds, 21% hits; AID 778; P33261; inhibition, % at 5 µM;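 active = CYP2C19 inhibition above a set limit at 5 µM in the primary screen, cut at about 50% in these data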;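 also: plate controls were negative control wells for no effect and 2.5 mM tranylcypromine positive control for full effect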
Cav32 inh – blocks human Cav3.2 T-type calcium channel | 100,000 compounds, 4% hits | O95180 | B-score at 10 µM | AID 449739 | Cav3.2-expressing cells, Fluo-4 calcium fluorescence FDSS; active compounds read low;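 active = single-dose well whose peak fluorescence ratio is a statistical outlier from its plate by either plate-standardised score or position-corrected B-score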
* = called active by the depositor; . = not tested or not shown.

SMILES | CYP2C9 inh | CYP2C9 activ | CYP2C19 activ | CYP2C19 inhib | Cav32 inh
COC(=O)C1C(=O)NC(SC)=C(C#N)C1c1ccccc1 (centres undefined) | 16 | 0.8 | 0.7 | 29 | 2.2
Cc1cc(OCC(=O)N2CCOCC2)c(C(C)C)cc1Cl | 14 | 0.9 | 0.2 | 80* | -2.1
COc1cccc(CNC(=O)C2CCN(Cc3cnn(-c4ccccc4)c3-n3cccc3)CC2)c1 | 24 | 0.8 | 0.9 | 14 | -4.6*
O=C(NCc1ccccc1Cl)C1CCN(C(=O)c2sccc2-n2cccc2)CC1 | 25 | 0.8 | 0.4 | 61* | -0.02
CN(Cc1ccccc1)c1ncnc2ccc(Br)cc12 | 84* | 0.2 | 0 | 97* | -3.9
COC(=O)c1sc2ccccc2c1-n1cccc1C(=O)C(=O)Nc1ccc(C)cc1 | 100* | 0 | 0.6 | 38 | -3.8
COc1ccccc1C(=O)Nc1ccc2c(c1)nc(CCNC(C)=O)n2C | -3 | 1 | 0.9 | 13 | -0.4
CC(=O)c1ccc(NS(=O)(=O)c2ccc(C)cc2)cc1 | 80* | 0.2 | 0.2 | 80* | -0.79
O=c1c2ccccc2nnn1CSc1ccc2c(c1)OCCO2 | 55* | 0.5 | 0.1 | 94* | -2.5
CCc1ccc(N(CC(=O)Nc2ccc(OC)cc2OC)S(C)(=O)=O)cc1 | 97* | 0 | 0.1 | 88* | -0.71
CCOC(=O)c1cnc2ccccc2c1NCCc1ccc(OC)c(OC)c1 | 83* | 0.2 | 0.3 | 75* | -2.5
Cc1cccn2c(=O)c3cc(C#N)c(=NC(=O)c4ccncc4)n(CCCOC(C)C)c3nc12 | 87* | 0.1 | 0.1 | 94* | -0.77
NC(=O)NC(c1ccccc1)c1ccccc1F (centres undefined) | 6 | 0.9 | 0.3 | 72* | 0.14
Cn1c(SCc2ccon2)nc2ccccc2c1=O | 31 | 0.7 | 0.5 | 47 | -1.3
Cc1cc(N2CCN(c3ccc(F)cc3)CC2)nc2cc(O)ccc12 | -219 | 3.2* | 0.7 | 31 | -0.34
COc1cc(OC)cc(C(=O)N(Cc2cc3cc(C)ccc3[nH]c2=O)C(C)C)c1 | 33 | 0.7 | 0.9 | 10 | -0.55
C=CCN(C(=O)CNC(=O)c1ccco1)C(C(=O)NC1CCCCC1)c1ccc(OC)cc1OC (centres undefined) | 46 | 0.5 | 0.5 | 46 | 0.41
O=c1[nH]c2ccccc2n2c(-c3ccncc3)nnc12 | 11 | 0.9 | 0.9 | 12 | 0.67
CC1CCCN(c2nc3c(c(=O)[nH]c(=O)n3C)n2CCSc2ncccn2)C1 (centres undefined) | . | . | . | . | 0.41
COc1cc(Cn2c(C(=O)O)cc3sccc32)cc(OC)c1OC | 41 | 0.6 | 0.3 | 71* | 0.38
COc1ccc(NC(=O)c2cc(F)cc(F)c2)cc1Cl | 3 | 1 | 1 | 4 | -1.5
c1ccc2sc(-c3ccc4c(c3)OCO4)nc2c1 | 2 | 1 | 0.9 | 9 | -0.005
Cc1ccnc(NC(=S)NC(=O)/C=C/c2ccco2)c1 | 53* | 0.5 | 1.1 | -15 | 0.078
O=C(Nc1cc(C(F)(F)F)ccc1N1CCOCC1)c1ccc(Cl)nc1 | 37 | 0.6 | 0.2 | 76* | -3.6
COc1ccc(Oc2nc(C(F)(F)F)nc3ccccc23)cc1 | 10 | 0.9 | 0.9 | 14 | -1.6
SMILES | CYP2C9 inh | CYP2C9 activ | CYP2C19 activ | CYP2C19 inhib | Cav32 inh
CC(=O)Nc1ccc(C(=O)N2CCCC2)cc1 | -10 | 1.1 | 0.9 | 6 | 0.65
COc1ccc(/C=C2\CCCC3C2=NN(C(=O)COC(=O)CNC(=O)c2ccccc2)C3c2ccc(OC)cc2)cc1 (centres undefined) | 74* | 0.3 | 0.8 | 23 | -0.85
COc1ccc(S(=O)(=O)Nc2ccc(C(F)(F)F)cc2)cc1OC | 62* | 0.4 | 0 | 99* | -4.8*
O=C(CSc1nnc(-c2ccccn2)n1Cc1ccccc1)Nc1ccc2c(c1)OCO2 | 15 | 0.8 | 1 | 1 | -2.3
O=C(O)CCCC(=O)NCCCCc1ccccc1 | 2 | 1 | 1 | -2 | -1.8
c1ccc2c(c1)OCC(c1csc3ncnc(N4CCCC4)c13)O2 (centres undefined) | 94* | 0.1 | 0 | 99* | -5.1*
Cc1nnc(NC(=O)CCC(=O)N2CCN(CCc3ccccc3)CC2)s1 | 2 | 1 | 1 | 2 | .
Cc1nnc(NC(=O)C2CCCN(c3ncccn3)C2)s1 (centres undefined) | 4 | 1 | 0.9 | 6 | 0.99
O=C(NC1CCN(Cc2ccccc2)CC1)C1CCCN(S(=O)(=O)c2cccc3nonc23)C1 (centres undefined) | -15 | 1.1 | 0.5 | 53* | .
Cc1onc(-c2c(F)cccc2Cl)c1C(=O)OCC(=O)Nc1c(C)n(C)n(-c2ccccc2)c1=O | 34 | 0.7 | 0.9 | 7 | -0.29
CS(=O)(=O)N1CCC(C(=O)Nc2ccccc2)CC1 | -25 | 1.2 | 1 | -2 | 0.21
C=CCN(CC=C)S(=O)(=O)c1ccc(NC(=S)NC(=O)c2ccco2)cc1 | -9 | 1.1 | 0.8 | 18 | -0.99
O=[N+]([O-])c1cnccc1Nc1ccccc1 | 92* | 0.1 | 0 | 98* | -0.12
Cn1ccnc1C(=O)c1cc(=O)c2ccccc2o1 | -6 | 1.1 | 0.8 | 22 | 0.26
c1csc(-c2nc3nc4ccccc4nc3n2Cc2ccc3c(c2)OCO3)c1 | 96* | 0 | 0.1 | 90* | -3.2
O=C1C(=O)N(CCOCCO)C(c2ccccn2)/C1=C(\O)c1ccccc1 (centres undefined) | -6 | 1.1 | 1.1 | -14 | -1.1
CCCNc1nc2c(c(=O)n(C)c(=O)n2C)n1Cc1ccc(F)cc1 | 19 | 0.8 | 0.7 | 33 | 0.4
O=C(CSc1nc(-c2ccccc2)c(-c2ccccc2)[nH]1)NCCN1C(=O)CSC1=O | 34 | 0.7 | 0.4 | 63* | 2.1
Cc1ccc(NC(=O)c2ccc(CSc3nnc(-c4ccncc4)n3C)cc2)cc1 | 66* | 0.3 | 0.8 | 22 | 0.5
Cc1cccc(C(=O)N2CCN(c3ccccn3)CC2)c1 | . | . | . | . | 1.2
CCOC(=O)C1=C(CC)OC(N)=C(C#N)C1c1cccs1 (centres undefined) | 45 | 0.6 | 0.5 | 53* | 0.3
COC(=O)c1ccccc1N(Cc1ccccc1)S(C)(=O)=O | 29 | 0.7 | 0.2 | 78* | 0.45
O=c1c2cnn(-c3ccc(F)cc3)c2ncn1Cc1ccc(F)cc1 | . | . | . | . | -0.53
N#Cc1ccccc1NC(=O)Nc1cccs1 | -25 | 1.2 | 1.2 | -22 | 0.44
O=C(Cc1cccs1)Nc1ccc(Cl)cc1 | 64* | 0.4 | 0.1 | 94* | -0.93
N#Cc1ccc(-c2csc(NNC(=O)c3ccccc3)n2)cc1 | -18 | 1.2 | 1.1 | -14 | -0.14
CCOC(=O)c1ccc(NC(=O)CN2CCc3ccccc3C2)cc1 | 34 | 0.7 | 0.6 | 44 | -5.2*
CS(=O)(=O)N(CC(=O)NCC1CCCO1)c1cc(Cl)ccc1Cl (centres undefined) | 14 | 0.9 | 0.8 | 24 | -0.23
CC(C)OCCCNC(=O)c1ccccc1Oc1ccccc1 | 32 | 0.7 | 0.7 | 31 | 1.1
O=C(NCc1ccc(Cl)c(Cl)c1)c1ccco1 | . | . | . | . | -1.8

Source: PubChem BioAssay
